# Test results reported in PMC7862700, “An all-to-all approach to the identification of sequence-specific readers for epigenetic DNA modifications on cytosine”.
# Columns and labels:
# Experiment in all cases: DAPPL (digital affinity profiling via proximity ligation, sequencing); 10 mM Tris-HCl pH 7.5, 50 mM NaCl, 1 mM DTT, 4% glycerol, room temperature, 30 min; GST-TFs on glutathione beads, 16-mer random dsDNA library, 0.1% formaldehyde crosslink after washing; high values mean tight binding
# FEV = target: T1, FEV (Homo sapiens, UniProt Q99581 1-238); details: protein: recombinant; tags: N-terminal GST; dsDNA, one strand shown
# T1 sequence: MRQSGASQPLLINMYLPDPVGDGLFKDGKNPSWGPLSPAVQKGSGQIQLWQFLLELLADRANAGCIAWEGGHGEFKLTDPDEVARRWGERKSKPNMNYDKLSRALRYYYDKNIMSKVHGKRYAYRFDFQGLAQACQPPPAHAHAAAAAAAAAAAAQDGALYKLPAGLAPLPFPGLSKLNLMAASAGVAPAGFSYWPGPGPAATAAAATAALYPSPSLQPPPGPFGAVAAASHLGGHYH
# Outline: (§1)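 Pools of DNA-barcoded human transcription factors, expressed in yeast as GST fusions on glutathione beads and combined with a tag-only sample, were incubated with 200 nmole of a 16-mer random double-stranded DNA library. Incubation took 30 min at room temperature in Tris/NaCl/DTT/glycerol buffer and was followed by washing, 0.1% formaldehyde crosslinking, proximity ligation (BsaI/T4 ligase, 1 h, 37 °C), PCR amplification and sequencing on an Illumina NextSeq500. Binding signal is the ratio of a hexamer's read frequency for a factor to its frequency for the tag-only sample.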
# ETV5 = ETV5 (Homo sapiens, UniProt P41161 1-510); details: protein: recombinant; tags: N-terminal GST; dsDNA, one strand shown
# ETV5, sequence (P41161 whole entry): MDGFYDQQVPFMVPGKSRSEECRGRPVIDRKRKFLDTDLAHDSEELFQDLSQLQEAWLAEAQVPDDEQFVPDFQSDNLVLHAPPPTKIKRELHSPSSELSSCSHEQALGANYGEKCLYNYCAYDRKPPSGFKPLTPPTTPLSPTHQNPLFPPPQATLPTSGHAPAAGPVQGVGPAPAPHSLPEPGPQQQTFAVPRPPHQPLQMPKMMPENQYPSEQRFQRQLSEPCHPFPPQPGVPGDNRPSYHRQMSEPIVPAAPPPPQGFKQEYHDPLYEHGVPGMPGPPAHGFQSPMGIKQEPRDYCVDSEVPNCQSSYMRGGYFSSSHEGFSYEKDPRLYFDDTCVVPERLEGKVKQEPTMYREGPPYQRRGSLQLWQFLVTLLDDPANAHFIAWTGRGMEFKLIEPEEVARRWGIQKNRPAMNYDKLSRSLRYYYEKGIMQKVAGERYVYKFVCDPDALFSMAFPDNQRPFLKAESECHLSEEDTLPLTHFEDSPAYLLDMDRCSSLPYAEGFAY
# Outline: as §1
# HSF1 = HSF1 (Homo sapiens, UniProt Q00613 1-529); details: protein: recombinant; tags: N-terminal GST; chain copies: 3; dsDNA, one strand shown
# HSF1, sequence (Q00613 whole entry): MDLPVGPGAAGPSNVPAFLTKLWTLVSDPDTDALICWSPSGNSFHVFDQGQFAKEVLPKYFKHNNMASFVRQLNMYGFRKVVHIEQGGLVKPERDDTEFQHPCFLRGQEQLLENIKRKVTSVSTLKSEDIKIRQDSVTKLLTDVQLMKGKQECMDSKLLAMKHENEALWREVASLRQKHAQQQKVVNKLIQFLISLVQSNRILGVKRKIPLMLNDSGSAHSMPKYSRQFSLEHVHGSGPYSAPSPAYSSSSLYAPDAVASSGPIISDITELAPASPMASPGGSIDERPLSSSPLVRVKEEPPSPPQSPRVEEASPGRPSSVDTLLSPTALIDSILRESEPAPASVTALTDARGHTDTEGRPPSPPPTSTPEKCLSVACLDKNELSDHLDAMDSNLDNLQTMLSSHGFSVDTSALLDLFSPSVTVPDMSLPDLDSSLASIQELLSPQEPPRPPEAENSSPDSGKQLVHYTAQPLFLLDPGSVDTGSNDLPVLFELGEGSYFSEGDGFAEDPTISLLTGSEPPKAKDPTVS
# Outline: as §1
# SPIC = target: T2, SPIC (Homo sapiens, UniProt Q8N5J4 1-248); details: protein: recombinant; tags: N-terminal GST; dsDNA, one strand shown
# T2 sequence: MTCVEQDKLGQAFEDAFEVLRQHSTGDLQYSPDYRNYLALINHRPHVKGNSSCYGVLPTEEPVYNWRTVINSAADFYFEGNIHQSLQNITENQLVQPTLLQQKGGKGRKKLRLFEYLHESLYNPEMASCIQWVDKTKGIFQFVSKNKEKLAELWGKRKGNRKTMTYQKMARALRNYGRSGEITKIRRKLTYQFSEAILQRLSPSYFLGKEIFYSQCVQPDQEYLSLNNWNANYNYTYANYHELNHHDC
# Outline: as §1
# ELF4 = ELF4 (Homo sapiens, UniProt Q99607 1-663); details: protein: recombinant; tags: N-terminal GST; dsDNA, one strand shown
# ELF4, sequence (Q99607 whole entry): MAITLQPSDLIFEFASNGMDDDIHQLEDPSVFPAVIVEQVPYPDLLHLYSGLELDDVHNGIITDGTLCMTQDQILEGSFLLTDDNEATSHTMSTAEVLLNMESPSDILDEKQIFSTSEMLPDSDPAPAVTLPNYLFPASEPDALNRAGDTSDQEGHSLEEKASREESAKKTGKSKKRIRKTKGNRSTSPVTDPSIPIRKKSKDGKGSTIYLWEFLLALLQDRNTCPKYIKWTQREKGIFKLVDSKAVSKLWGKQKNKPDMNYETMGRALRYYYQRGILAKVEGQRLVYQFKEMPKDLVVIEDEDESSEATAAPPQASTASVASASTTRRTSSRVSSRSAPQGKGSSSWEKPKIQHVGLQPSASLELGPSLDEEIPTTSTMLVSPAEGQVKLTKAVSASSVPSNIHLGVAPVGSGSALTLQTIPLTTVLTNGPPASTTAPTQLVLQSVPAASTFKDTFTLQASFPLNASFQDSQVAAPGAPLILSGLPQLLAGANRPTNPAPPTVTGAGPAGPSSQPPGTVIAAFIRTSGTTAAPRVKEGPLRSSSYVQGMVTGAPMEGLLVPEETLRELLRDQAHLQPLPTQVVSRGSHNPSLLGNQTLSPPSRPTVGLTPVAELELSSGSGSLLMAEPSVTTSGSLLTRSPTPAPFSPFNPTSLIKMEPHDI
# Outline: as §1
# ELK4 = target: T3, ELK4 (Homo sapiens, UniProt P28324-2 1-405); details: protein: recombinant; tags: N-terminal GST; dsDNA, one strand shown
# T3 sequence: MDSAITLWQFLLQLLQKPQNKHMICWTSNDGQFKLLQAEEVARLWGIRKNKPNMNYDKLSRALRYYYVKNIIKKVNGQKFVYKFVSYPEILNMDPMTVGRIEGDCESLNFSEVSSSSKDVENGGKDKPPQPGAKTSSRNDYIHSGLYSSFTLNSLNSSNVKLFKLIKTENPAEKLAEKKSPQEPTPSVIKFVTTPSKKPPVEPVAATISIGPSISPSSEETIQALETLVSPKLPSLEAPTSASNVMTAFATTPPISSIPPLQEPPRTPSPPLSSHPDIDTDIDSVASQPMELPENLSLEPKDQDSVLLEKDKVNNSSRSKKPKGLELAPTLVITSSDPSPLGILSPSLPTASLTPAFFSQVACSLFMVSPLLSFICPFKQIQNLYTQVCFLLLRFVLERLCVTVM
# Outline: as §1
# ETV2 = target: T4, ETV2 (Homo sapiens, UniProt O00321 1-342); details: protein: recombinant; tags: N-terminal GST; dsDNA, one strand shown
# T4 sequence: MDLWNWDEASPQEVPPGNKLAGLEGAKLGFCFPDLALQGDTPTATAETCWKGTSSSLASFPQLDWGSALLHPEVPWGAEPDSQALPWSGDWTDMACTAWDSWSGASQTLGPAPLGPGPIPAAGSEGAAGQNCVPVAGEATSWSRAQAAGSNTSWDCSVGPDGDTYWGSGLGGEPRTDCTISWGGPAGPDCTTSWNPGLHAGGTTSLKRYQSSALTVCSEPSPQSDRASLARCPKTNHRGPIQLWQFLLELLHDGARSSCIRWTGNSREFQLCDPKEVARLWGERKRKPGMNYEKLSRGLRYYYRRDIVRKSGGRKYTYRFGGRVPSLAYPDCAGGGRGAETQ
# Outline: as §1
# ELF3 = target: T5, ELF3 (Homo sapiens, UniProt P78545 1-371); details: protein: recombinant; tags: N-terminal GST; dsDNA, one strand shown
# T5 sequence: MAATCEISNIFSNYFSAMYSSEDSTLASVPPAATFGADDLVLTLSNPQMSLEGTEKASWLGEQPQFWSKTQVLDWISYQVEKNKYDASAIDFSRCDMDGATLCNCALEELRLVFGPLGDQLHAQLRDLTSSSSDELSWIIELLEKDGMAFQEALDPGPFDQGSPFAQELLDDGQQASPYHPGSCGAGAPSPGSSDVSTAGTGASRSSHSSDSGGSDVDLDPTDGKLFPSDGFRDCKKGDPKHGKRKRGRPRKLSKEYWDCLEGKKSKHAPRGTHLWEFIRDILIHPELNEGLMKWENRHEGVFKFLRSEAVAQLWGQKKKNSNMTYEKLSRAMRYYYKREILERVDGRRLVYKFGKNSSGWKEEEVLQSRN
# Outline: as §1
# CRX = CRX (Homo sapiens, UniProt O43186 1-299); details: protein: recombinant; tags: N-terminal GST; dsDNA, one strand shown
# CRX, sequence (O43186 whole entry): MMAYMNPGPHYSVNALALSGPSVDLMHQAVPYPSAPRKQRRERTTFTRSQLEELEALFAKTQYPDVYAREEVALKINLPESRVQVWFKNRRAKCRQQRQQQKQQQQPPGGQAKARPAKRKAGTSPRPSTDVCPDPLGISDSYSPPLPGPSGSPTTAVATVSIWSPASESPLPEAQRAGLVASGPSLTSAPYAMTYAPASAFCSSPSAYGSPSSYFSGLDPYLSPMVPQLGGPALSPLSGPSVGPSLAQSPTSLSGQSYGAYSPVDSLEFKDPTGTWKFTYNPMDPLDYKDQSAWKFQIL
# Outline: as §1
# ETV1 = ETV1 (Homo sapiens, UniProt P50549 1-477); details: protein: recombinant; tags: N-terminal GST; dsDNA, one strand shown
# ETV1, sequence (P50549 whole entry): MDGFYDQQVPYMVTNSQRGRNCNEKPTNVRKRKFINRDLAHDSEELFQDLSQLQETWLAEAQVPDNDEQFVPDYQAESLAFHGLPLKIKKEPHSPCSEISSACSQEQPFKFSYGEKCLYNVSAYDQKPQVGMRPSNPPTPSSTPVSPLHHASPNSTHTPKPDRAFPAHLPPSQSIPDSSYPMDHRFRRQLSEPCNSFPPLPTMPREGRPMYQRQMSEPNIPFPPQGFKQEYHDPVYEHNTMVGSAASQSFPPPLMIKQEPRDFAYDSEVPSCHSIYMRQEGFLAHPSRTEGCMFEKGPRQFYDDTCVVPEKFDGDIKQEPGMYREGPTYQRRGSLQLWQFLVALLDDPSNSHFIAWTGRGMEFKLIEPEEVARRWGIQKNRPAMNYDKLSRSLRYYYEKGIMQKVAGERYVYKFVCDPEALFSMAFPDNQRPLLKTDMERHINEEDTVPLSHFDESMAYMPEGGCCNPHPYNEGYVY
# Outline: as §1
sequence,measurement,setting,value
ATGCTA,binding signal,FEV,"1.32 fold enrichment (6-mer frequency, TF over GST control)"
same,binding signal,ETV5,"1.33 fold enrichment (6-mer frequency, TF over GST control)"
same,binding signal,HSF1,"1.46 fold enrichment (6-mer frequency, TF over GST control)"
same,binding signal,SPIC,"1.23 fold enrichment (6-mer frequency, TF over GST control)"
same,binding signal,ELF4,"1.3 fold enrichment (6-mer frequency, TF over GST control)"
same,binding signal,ELK4,"1.32 fold enrichment (6-mer frequency, TF over GST control)"
same,binding signal,ETV2,"1.43 fold enrichment (6-mer frequency, TF over GST control)"
same,binding signal,ELF3,"1.29 fold enrichment (6-mer frequency, TF over GST control)"
same,binding signal,CRX,"1.45 fold enrichment (6-mer frequency, TF over GST control)"
same,binding signal,ETV1,"1.31 fold enrichment (6-mer frequency, TF over GST control)"
